# In paper PMC7862700, “An all-to-all approach to the identification of sequence-specific readers for epigenetic DNA modifications on cytosine”:
# Tests used:
# Assay in all cases: DAPPL (digital affinity profiling via proximity ligation, sequencing); 10 mM Tris-HCl pH 7.5, 50 mM NaCl, 1 mM DTT, 4% glycerol, room temperature, 30 min; GST-TFs on glutathione beads, 16-mer random dsDNA library, 0.1% formaldehyde crosslink after washing; high values mean tight binding
# [1] = target: T1, FLI1 (Homo sapiens, UniProt Q01543 1-452); settings: protein: recombinant; tags: N-terminal GST; dsDNA, one strand shown
# T1 sequence: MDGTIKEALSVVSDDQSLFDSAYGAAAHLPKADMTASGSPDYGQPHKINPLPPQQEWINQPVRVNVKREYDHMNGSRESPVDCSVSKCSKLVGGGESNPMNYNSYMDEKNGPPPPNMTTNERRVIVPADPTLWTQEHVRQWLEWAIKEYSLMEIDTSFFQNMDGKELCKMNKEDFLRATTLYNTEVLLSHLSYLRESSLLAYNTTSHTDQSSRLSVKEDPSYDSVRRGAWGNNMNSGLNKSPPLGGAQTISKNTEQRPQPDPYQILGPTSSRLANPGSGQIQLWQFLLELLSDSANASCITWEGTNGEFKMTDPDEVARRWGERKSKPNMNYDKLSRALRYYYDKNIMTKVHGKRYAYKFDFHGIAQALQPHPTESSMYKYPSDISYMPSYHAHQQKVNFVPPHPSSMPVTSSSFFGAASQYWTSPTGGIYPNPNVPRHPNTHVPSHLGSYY
# Outline: (§1)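 After expression in yeast as GST fusions, human transcription factors were bound to glutathione beads, DNA-barcoded and mixed with a tag-only sample. The pools were incubated with 200 nmole of a 16-mer random double-stranded DNA library in Tris/NaCl/DTT/glycerol buffer (30 min, room temperature), washed and crosslinked with 0.1% formaldehyde. Proximity ligation with BsaI/T4 ligase ran for 1 h at 37 °C, before PCR amplification and sequencing on an Illumina NextSeq500. Binding signal is a hexamer's read frequency for a factor divided by its frequency for the tag-only sample.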
# [2] = target: T2, ELK1 (Homo sapiens, UniProt P19419 1-428); settings: protein: recombinant; tags: N-terminal GST; dsDNA, one strand shown
# T2 sequence: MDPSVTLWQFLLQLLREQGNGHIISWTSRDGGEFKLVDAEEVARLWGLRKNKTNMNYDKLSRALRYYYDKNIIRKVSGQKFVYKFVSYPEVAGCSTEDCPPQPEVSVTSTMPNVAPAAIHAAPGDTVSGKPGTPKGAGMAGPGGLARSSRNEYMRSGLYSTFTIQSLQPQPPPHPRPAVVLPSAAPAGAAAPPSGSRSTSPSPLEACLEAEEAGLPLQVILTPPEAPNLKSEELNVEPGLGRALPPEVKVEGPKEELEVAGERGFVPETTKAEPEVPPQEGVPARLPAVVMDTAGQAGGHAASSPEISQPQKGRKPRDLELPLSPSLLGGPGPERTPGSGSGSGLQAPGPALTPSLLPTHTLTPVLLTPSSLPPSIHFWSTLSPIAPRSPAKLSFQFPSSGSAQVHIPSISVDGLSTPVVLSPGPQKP
# Outline: as §1
# [3] = target: T3, GABPA (Homo sapiens, UniProt Q06546 1-454); settings: protein: recombinant; tags: N-terminal GST; dsDNA, one strand shown
# T3 sequence: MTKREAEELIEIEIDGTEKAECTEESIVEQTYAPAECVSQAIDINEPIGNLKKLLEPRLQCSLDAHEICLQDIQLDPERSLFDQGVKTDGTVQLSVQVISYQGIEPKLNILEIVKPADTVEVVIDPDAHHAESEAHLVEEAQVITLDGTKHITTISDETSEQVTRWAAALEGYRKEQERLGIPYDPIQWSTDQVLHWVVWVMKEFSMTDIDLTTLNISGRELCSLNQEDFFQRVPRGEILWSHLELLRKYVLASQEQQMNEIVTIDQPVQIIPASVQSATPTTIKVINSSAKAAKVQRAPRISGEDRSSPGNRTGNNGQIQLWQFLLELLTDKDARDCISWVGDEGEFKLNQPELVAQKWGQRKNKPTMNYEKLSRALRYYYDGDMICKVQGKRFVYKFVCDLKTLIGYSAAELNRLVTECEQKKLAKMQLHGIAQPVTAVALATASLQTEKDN
# Outline: as §1
# [4] = target: T4, ERG (Homo sapiens, UniProt P11308 1-479); settings: protein: recombinant; tags: N-terminal GST; dsDNA, one strand shown
# T4 sequence: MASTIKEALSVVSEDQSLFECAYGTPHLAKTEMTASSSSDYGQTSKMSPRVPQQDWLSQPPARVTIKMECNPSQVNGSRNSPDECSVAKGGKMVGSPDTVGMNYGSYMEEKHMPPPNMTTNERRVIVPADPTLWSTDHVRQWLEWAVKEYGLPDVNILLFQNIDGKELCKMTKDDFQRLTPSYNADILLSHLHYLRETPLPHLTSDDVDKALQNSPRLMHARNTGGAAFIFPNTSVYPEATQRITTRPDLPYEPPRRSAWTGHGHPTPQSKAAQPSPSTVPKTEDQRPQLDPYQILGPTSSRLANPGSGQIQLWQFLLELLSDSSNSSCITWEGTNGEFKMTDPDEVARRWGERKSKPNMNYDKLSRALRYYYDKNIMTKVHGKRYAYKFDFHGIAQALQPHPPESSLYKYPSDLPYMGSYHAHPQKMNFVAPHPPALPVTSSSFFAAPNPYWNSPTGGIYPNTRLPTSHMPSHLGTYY
# Outline: as §1
# [5] = target: ELF1 (Homo sapiens, UniProt P32519 1-619); settings: protein: recombinant; tags: N-terminal GST; dsDNA, one strand shown
# Outline: as §1
# [6] = target: T5, EHF (Homo sapiens, UniProt Q9NZC4 1-300); settings: protein: recombinant; tags: N-terminal GST; dsDNA, one strand shown
# T5 sequence: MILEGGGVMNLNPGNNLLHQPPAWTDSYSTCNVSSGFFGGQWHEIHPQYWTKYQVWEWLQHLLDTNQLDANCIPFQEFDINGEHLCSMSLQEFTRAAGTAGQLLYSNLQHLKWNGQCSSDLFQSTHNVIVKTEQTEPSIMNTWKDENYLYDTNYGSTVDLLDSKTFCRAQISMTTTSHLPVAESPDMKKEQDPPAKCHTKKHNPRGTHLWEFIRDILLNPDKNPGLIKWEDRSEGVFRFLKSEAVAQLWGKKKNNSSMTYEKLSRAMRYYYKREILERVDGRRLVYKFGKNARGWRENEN
# Outline: as §1
# [7] = target: SPI1 (Homo sapiens, UniProt P17947 1-270); settings: protein: recombinant; tags: N-terminal GST; dsDNA, one strand shown
# Outline: as §1
# [8] = target: SPIB (Homo sapiens, UniProt Q01892 1-262); settings: protein: recombinant; tags: N-terminal GST; dsDNA, one strand shown
# Outline: as §1
# [9] = target: T6, ELK3 (Homo sapiens, UniProt P41970 1-407); settings: protein: recombinant; tags: N-terminal GST; dsDNA, one strand shown
# T6 sequence: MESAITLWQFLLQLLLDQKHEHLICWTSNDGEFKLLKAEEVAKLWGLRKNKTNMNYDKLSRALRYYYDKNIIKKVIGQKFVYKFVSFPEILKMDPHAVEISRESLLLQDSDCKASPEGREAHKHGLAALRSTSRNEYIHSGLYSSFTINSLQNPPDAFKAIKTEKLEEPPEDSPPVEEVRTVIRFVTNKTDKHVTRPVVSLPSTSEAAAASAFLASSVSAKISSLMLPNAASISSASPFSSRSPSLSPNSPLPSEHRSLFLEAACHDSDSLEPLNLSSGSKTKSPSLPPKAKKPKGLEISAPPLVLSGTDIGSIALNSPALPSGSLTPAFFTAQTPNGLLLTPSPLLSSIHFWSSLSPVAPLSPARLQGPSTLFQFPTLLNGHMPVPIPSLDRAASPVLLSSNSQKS
# Outline: as §1
# [10] = target: T7, FEV (Homo sapiens, UniProt Q99581 1-238); settings: protein: recombinant; tags: N-terminal GST; dsDNA, one strand shown
# T7 sequence: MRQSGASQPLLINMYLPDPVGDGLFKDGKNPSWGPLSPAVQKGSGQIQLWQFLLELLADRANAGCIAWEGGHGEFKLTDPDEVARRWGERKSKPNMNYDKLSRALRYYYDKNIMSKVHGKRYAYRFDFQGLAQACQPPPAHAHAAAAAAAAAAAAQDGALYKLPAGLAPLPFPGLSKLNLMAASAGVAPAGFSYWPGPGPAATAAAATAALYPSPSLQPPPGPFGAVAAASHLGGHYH
# Outline: as §1
# [11] = target: ETV5 (Homo sapiens, UniProt P41161 1-510); settings: protein: recombinant; tags: N-terminal GST; dsDNA, one strand shown
# Outline: as §1
# [12] = target: HSF1 (Homo sapiens, UniProt Q00613 1-529); settings: protein: recombinant; tags: N-terminal GST; chain copies: 3; dsDNA, one strand shown
# Outline: as §1
# [13] = target: T8, SPIC (Homo sapiens, UniProt Q8N5J4 1-248); settings: protein: recombinant; tags: N-terminal GST; dsDNA, one strand shown
# T8 sequence: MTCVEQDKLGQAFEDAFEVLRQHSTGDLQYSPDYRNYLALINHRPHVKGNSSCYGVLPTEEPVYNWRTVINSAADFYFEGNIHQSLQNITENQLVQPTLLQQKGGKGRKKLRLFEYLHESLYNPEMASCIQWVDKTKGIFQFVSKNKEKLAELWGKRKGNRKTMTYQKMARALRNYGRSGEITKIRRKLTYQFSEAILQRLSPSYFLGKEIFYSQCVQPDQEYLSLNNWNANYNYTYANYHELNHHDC
# Outline: as §1
# [14] = target: ELF4 (Homo sapiens, UniProt Q99607 1-663); settings: protein: recombinant; tags: N-terminal GST; dsDNA, one strand shown
# Outline: as §1
# [15] = target: T9, ELK4 (Homo sapiens, UniProt P28324-2 1-405); settings: protein: recombinant; tags: N-terminal GST; dsDNA, one strand shown
# T9 sequence: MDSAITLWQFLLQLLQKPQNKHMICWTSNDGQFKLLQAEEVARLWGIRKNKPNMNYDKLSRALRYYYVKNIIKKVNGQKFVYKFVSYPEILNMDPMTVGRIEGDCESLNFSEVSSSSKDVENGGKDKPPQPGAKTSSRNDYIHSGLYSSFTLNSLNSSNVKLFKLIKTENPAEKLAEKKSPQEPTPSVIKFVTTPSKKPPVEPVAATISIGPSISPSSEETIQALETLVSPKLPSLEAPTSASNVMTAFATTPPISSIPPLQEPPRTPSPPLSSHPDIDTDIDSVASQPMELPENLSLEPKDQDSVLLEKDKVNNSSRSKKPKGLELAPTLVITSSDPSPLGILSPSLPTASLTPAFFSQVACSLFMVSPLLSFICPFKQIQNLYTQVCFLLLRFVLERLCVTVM
# Outline: as §1
# [16] = target: T10, ETV2 (Homo sapiens, UniProt O00321 1-342); settings: protein: recombinant; tags: N-terminal GST; dsDNA, one strand shown
# T10 sequence: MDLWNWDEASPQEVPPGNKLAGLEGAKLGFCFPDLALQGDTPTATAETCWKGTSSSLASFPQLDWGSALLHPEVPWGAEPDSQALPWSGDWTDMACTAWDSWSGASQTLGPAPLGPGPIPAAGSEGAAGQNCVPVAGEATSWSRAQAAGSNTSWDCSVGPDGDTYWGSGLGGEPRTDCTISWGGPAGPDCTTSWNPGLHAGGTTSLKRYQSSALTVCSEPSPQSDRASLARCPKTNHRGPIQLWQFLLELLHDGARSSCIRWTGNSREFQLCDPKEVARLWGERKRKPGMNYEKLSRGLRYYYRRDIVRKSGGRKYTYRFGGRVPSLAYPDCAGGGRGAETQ
# Outline: as §1
# [17] = target: T11, ELF3 (Homo sapiens, UniProt P78545 1-371); settings: protein: recombinant; tags: N-terminal GST; dsDNA, one strand shown
# T11 sequence: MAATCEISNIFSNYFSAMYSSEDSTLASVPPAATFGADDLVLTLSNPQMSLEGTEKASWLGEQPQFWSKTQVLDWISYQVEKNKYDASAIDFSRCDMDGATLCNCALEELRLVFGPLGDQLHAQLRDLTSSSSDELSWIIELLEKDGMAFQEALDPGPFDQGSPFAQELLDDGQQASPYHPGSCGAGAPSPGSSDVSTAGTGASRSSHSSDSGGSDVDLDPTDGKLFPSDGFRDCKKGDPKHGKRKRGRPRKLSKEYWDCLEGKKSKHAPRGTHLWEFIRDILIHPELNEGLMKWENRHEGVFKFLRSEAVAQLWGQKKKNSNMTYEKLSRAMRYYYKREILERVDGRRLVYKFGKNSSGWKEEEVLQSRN
# Outline: as §1
# [18] = target: CRX (Homo sapiens, UniProt O43186 1-299); settings: protein: recombinant; tags: N-terminal GST; dsDNA, one strand shown
# Outline: as §1
# [19] = target: ETV1 (Homo sapiens, UniProt P50549 1-477); settings: protein: recombinant; tags: N-terminal GST; dsDNA, one strand shown
# Outline: as §1
# Chain of HSF1 (Q00613 whole entry): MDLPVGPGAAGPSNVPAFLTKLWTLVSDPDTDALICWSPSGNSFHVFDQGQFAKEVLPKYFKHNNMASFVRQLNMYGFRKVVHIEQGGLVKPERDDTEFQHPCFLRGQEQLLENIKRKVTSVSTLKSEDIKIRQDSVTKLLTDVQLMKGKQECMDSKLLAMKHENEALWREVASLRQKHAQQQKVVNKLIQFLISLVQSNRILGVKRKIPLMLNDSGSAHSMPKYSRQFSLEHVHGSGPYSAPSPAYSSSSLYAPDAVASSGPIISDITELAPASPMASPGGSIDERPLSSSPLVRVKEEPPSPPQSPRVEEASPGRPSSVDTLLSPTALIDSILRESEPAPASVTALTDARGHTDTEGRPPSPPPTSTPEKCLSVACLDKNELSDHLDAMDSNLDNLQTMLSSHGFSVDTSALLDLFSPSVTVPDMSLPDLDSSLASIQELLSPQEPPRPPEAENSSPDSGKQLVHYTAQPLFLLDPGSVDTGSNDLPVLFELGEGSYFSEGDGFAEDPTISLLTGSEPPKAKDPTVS
# Chain of ELF4 (Q99607 whole entry): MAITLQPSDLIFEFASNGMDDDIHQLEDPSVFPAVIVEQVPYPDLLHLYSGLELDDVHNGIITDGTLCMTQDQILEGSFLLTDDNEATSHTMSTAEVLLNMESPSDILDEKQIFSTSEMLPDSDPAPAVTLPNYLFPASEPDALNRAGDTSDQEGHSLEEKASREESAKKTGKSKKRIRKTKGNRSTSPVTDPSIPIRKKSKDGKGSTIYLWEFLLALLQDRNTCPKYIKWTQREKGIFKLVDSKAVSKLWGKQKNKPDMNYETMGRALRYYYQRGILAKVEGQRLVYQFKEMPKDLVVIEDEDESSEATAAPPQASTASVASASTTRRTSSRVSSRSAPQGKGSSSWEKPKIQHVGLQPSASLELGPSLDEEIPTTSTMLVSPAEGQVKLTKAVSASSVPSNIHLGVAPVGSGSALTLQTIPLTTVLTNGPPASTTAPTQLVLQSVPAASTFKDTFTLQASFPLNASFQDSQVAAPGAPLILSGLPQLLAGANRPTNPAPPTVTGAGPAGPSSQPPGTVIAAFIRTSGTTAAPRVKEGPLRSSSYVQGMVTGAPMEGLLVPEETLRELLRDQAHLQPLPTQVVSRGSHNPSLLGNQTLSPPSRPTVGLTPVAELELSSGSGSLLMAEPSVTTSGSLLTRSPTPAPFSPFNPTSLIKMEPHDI
# Chain of CRX (O43186 whole entry): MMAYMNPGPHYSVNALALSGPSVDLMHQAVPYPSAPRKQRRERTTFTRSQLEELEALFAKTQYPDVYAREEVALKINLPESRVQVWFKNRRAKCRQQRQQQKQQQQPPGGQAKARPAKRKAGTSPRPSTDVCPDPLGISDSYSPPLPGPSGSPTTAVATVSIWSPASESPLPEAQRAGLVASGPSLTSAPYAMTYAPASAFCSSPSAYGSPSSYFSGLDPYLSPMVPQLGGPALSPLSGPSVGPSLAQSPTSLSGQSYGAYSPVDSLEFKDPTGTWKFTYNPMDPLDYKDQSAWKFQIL
# Chain of ETV1 (P50549 whole entry): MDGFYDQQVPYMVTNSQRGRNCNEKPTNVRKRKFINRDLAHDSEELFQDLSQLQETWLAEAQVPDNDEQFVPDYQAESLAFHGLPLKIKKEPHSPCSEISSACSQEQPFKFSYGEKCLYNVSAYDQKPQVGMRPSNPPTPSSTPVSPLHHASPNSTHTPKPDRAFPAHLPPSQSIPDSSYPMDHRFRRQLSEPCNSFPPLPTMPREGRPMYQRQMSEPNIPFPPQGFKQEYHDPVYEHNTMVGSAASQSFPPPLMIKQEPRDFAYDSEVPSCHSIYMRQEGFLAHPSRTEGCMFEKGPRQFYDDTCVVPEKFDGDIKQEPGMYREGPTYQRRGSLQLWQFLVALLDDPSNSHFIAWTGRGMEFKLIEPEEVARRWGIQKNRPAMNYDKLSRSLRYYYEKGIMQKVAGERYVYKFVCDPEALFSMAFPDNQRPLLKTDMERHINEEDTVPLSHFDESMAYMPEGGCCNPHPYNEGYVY
# Chain of ETV5 (P41161 whole entry): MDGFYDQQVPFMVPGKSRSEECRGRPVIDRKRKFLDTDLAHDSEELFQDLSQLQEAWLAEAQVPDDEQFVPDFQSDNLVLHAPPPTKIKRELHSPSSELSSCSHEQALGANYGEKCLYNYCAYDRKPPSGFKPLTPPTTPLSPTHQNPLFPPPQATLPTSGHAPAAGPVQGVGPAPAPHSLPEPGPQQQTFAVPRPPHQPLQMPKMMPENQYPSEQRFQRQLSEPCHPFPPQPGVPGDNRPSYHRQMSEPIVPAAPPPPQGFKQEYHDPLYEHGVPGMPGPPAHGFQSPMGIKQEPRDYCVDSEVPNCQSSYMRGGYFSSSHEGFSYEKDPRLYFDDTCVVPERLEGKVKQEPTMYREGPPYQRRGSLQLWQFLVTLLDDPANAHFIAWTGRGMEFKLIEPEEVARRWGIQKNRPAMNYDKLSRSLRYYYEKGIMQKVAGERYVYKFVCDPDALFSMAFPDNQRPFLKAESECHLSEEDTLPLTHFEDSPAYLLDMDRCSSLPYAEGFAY
# Chain of SPIB (Q01892 whole entry): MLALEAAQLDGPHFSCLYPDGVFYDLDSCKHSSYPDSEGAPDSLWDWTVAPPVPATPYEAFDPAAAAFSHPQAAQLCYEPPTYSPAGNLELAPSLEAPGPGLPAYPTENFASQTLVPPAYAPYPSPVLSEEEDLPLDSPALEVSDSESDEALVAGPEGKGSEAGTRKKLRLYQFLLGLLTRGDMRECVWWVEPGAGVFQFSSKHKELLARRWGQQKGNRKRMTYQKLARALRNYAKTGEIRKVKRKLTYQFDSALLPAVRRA
# Chain of ELF1 (P32519 whole entry): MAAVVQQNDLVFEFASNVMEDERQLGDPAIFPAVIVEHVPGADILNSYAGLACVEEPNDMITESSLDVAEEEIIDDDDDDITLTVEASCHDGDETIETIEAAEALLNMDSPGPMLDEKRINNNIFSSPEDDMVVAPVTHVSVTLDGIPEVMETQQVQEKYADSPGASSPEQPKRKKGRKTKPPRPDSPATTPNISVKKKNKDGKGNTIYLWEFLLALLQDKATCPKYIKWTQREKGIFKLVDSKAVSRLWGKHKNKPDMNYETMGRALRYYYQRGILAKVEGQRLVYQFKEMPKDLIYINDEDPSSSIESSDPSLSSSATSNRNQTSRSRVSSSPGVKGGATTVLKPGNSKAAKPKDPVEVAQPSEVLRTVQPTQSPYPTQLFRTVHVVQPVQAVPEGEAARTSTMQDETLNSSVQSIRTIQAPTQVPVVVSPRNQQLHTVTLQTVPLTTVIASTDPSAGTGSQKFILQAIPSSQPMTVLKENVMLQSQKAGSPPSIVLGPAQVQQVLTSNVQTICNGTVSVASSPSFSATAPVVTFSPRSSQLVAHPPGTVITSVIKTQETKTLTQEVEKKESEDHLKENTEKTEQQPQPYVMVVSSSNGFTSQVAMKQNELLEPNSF
sequence,measurement,setting,value
TAATAG,binding signal,[1],"1.24 fold enrichment (6-mer frequency, TF over GST control)"
same,binding signal,[2],"1.15 fold enrichment (6-mer frequency, TF over GST control)"
same,binding signal,[3],"1.09 fold enrichment (6-mer frequency, TF over GST control)"
same,binding signal,[4],"1.11 fold enrichment (6-mer frequency, TF over GST control)"
same,binding signal,[5],"1.2 fold enrichment (6-mer frequency, TF over GST control)"
same,binding signal,[6],"1.25 fold enrichment (6-mer frequency, TF over GST control)"
same,binding signal,[7],"1.2 fold enrichment (6-mer frequency, TF over GST control)"
same,binding signal,[8],"1.29 fold enrichment (6-mer frequency, TF over GST control)"
same,binding signal,[9],"1.06 fold enrichment (6-mer frequency, TF over GST control)"
same,binding signal,[10],"1.18 fold enrichment (6-mer frequency, TF over GST control)"
same,binding signal,[11],"1.21 fold enrichment (6-mer frequency, TF over GST control)"
same,binding signal,[12],"1.54 fold enrichment (6-mer frequency, TF over GST control)"
same,binding signal,[13],"1.39 fold enrichment (6-mer frequency, TF over GST control)"
same,binding signal,[14],"1.15 fold enrichment (6-mer frequency, TF over GST control)"
same,binding signal,[15],"1.19 fold enrichment (6-mer frequency, TF over GST control)"
same,binding signal,[16],"1.02 fold enrichment (6-mer frequency, TF over GST control)"
same,binding signal,[17],"1.06 fold enrichment (6-mer frequency, TF over GST control)"
same,binding signal,[18],"1.94 fold enrichment (6-mer frequency, TF over GST control)"
same,binding signal,[19],"1.22 fold enrichment (6-mer frequency, TF over GST control)"
